We go through 39 compounds from PubChem BioAssay (NCATS).

Results filed as inconclusive are left out. Where a call stands in place of a potency, no number is given. Active and inactive are the calls of the source. Calls follow the shape of the full dose curve.
Potency is read from the fitted curve at half-maximal effect.

A short description of one experiment: Confirmatory qHTS to identify inhibitors of SARS-CoV-2 cell entry (AID 1645844). Also: nearly all actives have a fitted effect of over 45% in size. The following applies: SARS-CoV-2 pseudotyped particle cell entry, luciferase; series mostly up to 57.2 µM. In a few lines:
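HEK293-ACE2, overnight seeding; cpd 1 h, 37C/5% CO2; + SARS-CoV-2-S MLV PP (Wuhan-Hu-1, ΔC19); 48 h; Bright-Glo luminescence. Data normalised to S PP and bald PP wells.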
In general terms: In qHTS, concentration-response curves come from the screen itself.
Turning to `Cc1cncc(CN2CCC(=C3c4ccc(Cl)cc4CCc4cccnc43)CC2)c1`, the Potency is 0.607 µM (active).

In the case of `O=C1[C@@H]2[C@H]3CC[C@H](C3)[C@@H]2C(=O)N1C[C@@H]1CCCC[C@H]1CN1CCN(c2nsc3ccccc23)CC1`, the Potency was 12.1 µM (active).

As for `CC(CN(C)C)CN1c2ccccc2Sc2ccc(C(F)(F)F)cc21` (stereo unspecified), the Potency is 15.2 µM (active).

For the compound `CC(CN1c2ccccc2Sc2cccnc21)N(C)C` (stereo unspecified), the Potency is 24.1 µM (active).

For the compound `[2H]C([2H])([2H])C(O)([C@@H](C)/C=C/[C@@H](C)[C@H]1CC[C@H]2/C(=C/C=C3C[C@@H](O)C[C@H](O)C3)CCC[C@]12C)C([2H])([2H])[2H]`, the Potency was 6.81 µM (active).

For `CCCN1C[C@H](C)[C@@H](O)[C@](C)(O)[C@@H](CC)OC(=O)[C@H](C)[C@@H](O[C@H]2C[C@@](C)(OC)[C@@H](O)[C@H](C)O2)C(C)[C@@H](O[C@@H]2O[C@H](C)C[C@H](N(C)C)[C@H]2O)[C@](C)(O)C[C@H]1C` (stereo partly specified), the Potency was 21.5 µM (active).

`CCN1CCN(Cc2ccc(Nc3ncc(F)c(-c4cc(F)c5nc(C)n(C(C)C)c5c4)n3)nc2)CC1`: the Potency is 5.41 µM (active).

Another experiment is described as follows: Cytotoxicity counterscreen for inhibitors of SARS-CoV-2 cell entry (AID 1645845). Also: nearly all actives have a fitted effect of over 50% in size. The following applies: cell viability (SARS-CoV-2 entry assay cells); series mostly up to 57.1 µM. The gist of the method:
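Counterscreen run in the same HEK293-ACE2 line as the pseudotyped-particle entry assay, without particles. Viability after 48 h at 37 C was read as ATP luminescence, scaled between cell-containing and cell-free wells.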
(The purpose of a counterscreen is to sort out artefacts and off-target activity.)
As for `Cc1cncc(CN2CCC(=C3c4ccc(Cl)cc4CCc4cccnc43)CC2)c1`, the Potency entry was “inactive”.

As for `CC(C)[C@H]1C(=O)N[C@@H](CCCN=C(N)N)C(=O)NCC(=O)N[C@@H](CC(=O)O)C(=O)N[C@H](Cc2ccccc2)C(=O)N1C`, the Potency result was “inactive”.

For `O=C1[C@@H]2[C@H]3CC[C@H](C3)[C@@H]2C(=O)N1C[C@@H]1CCCC[C@H]1CN1CCN(c2nsc3ccccc23)CC1`, the Potency result was “inactive”.

Turning to `O=C(CCCN1CCC(C(=O)c2ccc(F)cc2)CC1)c1ccc(F)cc1`, the Potency entry is “inactive”.

`CC[C@@H](C(=O)[C@@H](C)[C@@H](O)[C@H](C)CCc1ccc(C)c(O)c1C(=O)O)[C@H]1O[C@](CC)([C@H]2CC[C@](O)(CC)[C@H](C)O2)C[C@@H]1C`: the Potency is 8.91 µM (active).

In the case of `C=CC[C@@H]1/C=C(\C)C[C@H](C)C[C@H](OC)[C@H]2O[C@@](O)(C(=O)C(=O)N3CCCC[C@H]3C(=O)O[C@H](/C(C)=C/[C@@H]3CC[C@@H](O)[C@H](OC)C3)[C@H](C)[C@@H](O)CC1=O)[C@H](C)C[C@@H]2OC`, the Potency result is “inactive”.

In the case of `CC(Cc1ccc(O)c(O)c1)C(C)Cc1ccc(O)c(O)c1` (stereo unspecified), the Potency entry is “inactive”.

Take `CCCCCCC(COC(=O)c1cccnc1)(COC(=O)c1cccnc1)COC(=O)c1cccnc1`: the Potency entry is “inactive”.

On to `CC[C@@H]1/C=C(\C)C[C@H](C)C[C@H](OC)[C@H]2O[C@@](O)(C(=O)C(=O)N3CCCC[C@H]3C(=O)O[C@H](/C(C)=C/[C@@H]3CC[C@H](Cl)[C@H](OC)C3)[C@H](C)[C@@H](O)CC1=O)[C@H](C)C[C@@H]2OC`, for which the Potency entry is “inactive”.

As to `CCOC(=O)Oc1c(OC)cc(C(=O)O[C@@H]2C[C@@H]3CN4CCc5c([nH]c6cc(OC)ccc56)[C@H]4C[C@@H]3[C@H](C(=O)OC)[C@H]2OC)cc1OC`, the Potency result is “inactive”.

For the compound `CC(C)C[C@H]1C(=O)N2CCC[C@H]2[C@]2(O)O[C@](NC(=O)[C@@H]3C=C4c5cccc6[nH]c(Br)c(c56)CC4N(C)C3)(C(C)C)C(=O)N12` (stereo partly specified), the Potency result was “inactive”.

For the compound `CNS(=O)(=O)CC1CCC(N(C)c2ncnc3[nH]ccc23)CC1` (stereo unspecified), the Potency entry was “inactive”.

For `CC(CN(C)C)CN1c2ccccc2Sc2ccc(C(F)(F)F)cc21` (stereo unspecified), the Potency entry is “inactive”.

In the case of `COc1cc2c(cc1OC)[C@H]1C[C@@H](OC(=O)[C@@H](N)C(C)C)[C@H](CC(C)C)CN1CC2`, the Potency result was “inactive”.

Take `CC(CN1c2ccccc2Sc2cccnc21)N(C)C` (stereo unspecified): the Potency entry was “inactive”.

For the compound `CC(=O)c1ccc2c(c1)N(CCCN1CCN(CCO)CC1)c1ccccc1S2`, the Potency entry was “inactive”.

On to `Cc1ccc(C2(O)CCN(CCCC(=O)c3ccc(F)cc3)CC2)cc1`, for which the Potency result is “inactive”.

With `CO[C@H]1/C=C\O[C@@]2(C)Oc3c(C)c(O)c4c(O)c(c5c(c4c3C2=O)=NC2(CCN(CC(C)C)CC2)N=5)NC(=O)/C(C)=C\C=C/[C@H](C)[C@H](O)[C@@H](C)[C@@H](O)[C@@H](C)[C@H](OC(C)=O)[C@@H]1C`, the Potency entry was “inactive”.

Consider `[2H]C([2H])([2H])C(O)([C@@H](C)/C=C/[C@@H](C)[C@H]1CC[C@H]2/C(=C/C=C3C[C@@H](O)C[C@H](O)C3)CCC[C@]12C)C([2H])([2H])[2H]`, for which the Potency entry is “inactive”.

As to `CC(C)(C)NCC(O)COc1ccccc1C1CCCC1` (stereo unspecified), the Potency entry was “inactive”.

For the compound `O=C(O)c1ccc2nc(-c3cc(Cl)cc(Cl)c3)oc2c1`, the Potency entry was “inactive”.

As to `CCCCCCCCCC(=O)OCCN1CCN(CC/C=C2\c3ccccc3Sc3ccc(C(F)(F)F)cc32)CC1`, the Potency result is “inactive”.

With `CCC1OC(=O)[C@H](C)C(=O)[C@H](C)[C@@H](OC2O[C@H](C)C[C@H](N(C)C)[C@H]2O)[C@](C)(OC)C[C@@H](C)C(=O)[C@@H](C)[C@@H]2N(CCCCn3cnc(-c4cccnc4)c3)C(=O)O[C@]12C` (stereo partly specified), the Potency entry was “inactive”.

Consider `CC[C@@H](C)[C@H]1O[C@]2(CC[C@@H]1C)C[C@@H]1C[C@@H](C/C=C(\C)[C@@H](O[C@H]3C[C@H](OC)[C@@H](O[C@H]4C[C@H](OC)[C@@H](O)[C@H](C)O4)[C@H](C)O3)[C@@H](C)/C=C/C=C3\CO[C@@H]4[C@H](O)C(C)=C[C@@H](C(=O)O1)[C@]34O)O2`, for which the Potency result is “inactive”.

Consider `Cc1cnc(C(=O)N[C@H]2CCCCC/C=C\[C@H]3C[C@@]3(C(=O)NS(=O)(=O)C3CC3)NC(=O)[C@@H]3C[C@@H](Oc4nc5ccccc5c5ccccc45)CN3C2=O)cn1`, for which the Potency entry was “inactive”.

Take `CCCCCCCCCC(=O)NO`: the Potency result was “inactive”.

Consider `OC[C@H]1NC[C@H](O)[C@@H](O)[C@@H]1O`, for which the Potency entry is “inactive”.

Regarding `CC(CC(c1ccccc1)c1ccccc1)NC(C)(C)C` (stereo unspecified), the Potency entry was “inactive”.

Consider `CCCCCCCCCC(=O)OCCN1CCN(CCCN2c3ccccc3Sc3ccc(C(F)(F)F)cc32)CC1`, for which the Potency result is “inactive”.

As to `CC(=O)O[C@]1(C(C)=O)CC[C@H]2[C@@H]3C=C(C)C4=CC(=O)CC[C@@H]4[C@H]3CC[C@@]21C`, the Potency entry is “inactive”.

Turning to `C=Cc1c(C)c2cc3nc(cc4[nH]c(cc5nc(cc1[nH]2)C(C)=C5CCC(=O)O)c(CCC(=O)OC)c4C)[C@@]1(C)C3=CC=C(C(=O)OC)[C@@H]1C(=O)OC`, the Potency result was “inactive”.

Turning to `COC(=O)N[C@H](C(=O)N1CCC[C@H]1c1ncc(-c2ccc(-c3ccc(-c4cnc([C@@H]5CCCN5C(=O)[C@@H](NC(=O)OC)C(C)C)[nH]4)cc3)cc2)[nH]1)C(C)C`, the Potency was 39.8 µM (active).

`CCCN1C[C@H](C)[C@@H](O)[C@](C)(O)[C@@H](CC)OC(=O)[C@H](C)[C@@H](O[C@H]2C[C@@](C)(OC)[C@@H](O)[C@H](C)O2)C(C)[C@@H](O[C@@H]2O[C@H](C)C[C@H](N(C)C)[C@H]2O)[C@](C)(O)C[C@H]1C` (stereo partly specified): the Potency result was “inactive”.

Turning to `CCN1CCC(=C2c3ccccc3CCc3ccccc32)C1C` (stereo unspecified), the Potency entry was “inactive”.

For the compound `COc1c(-c2ccc3cc(NS(C)(=O)=O)ccc3c2)cc(-n2ccc(=O)[nH]c2=O)cc1C(C)(C)C`, the Potency entry is “inactive”.

`CCN1CCN(Cc2ccc(Nc3ncc(F)c(-c4cc(F)c5nc(C)n(C(C)C)c5c4)n3)nc2)CC1`: the Potency result was “inactive”.

Turning to `Cc1cc(-n2c(=O)[nH]c(=O)n(C)c2=O)ccc1Oc1ccc(SC(F)(F)F)cc1`, the Potency entry is “inactive”.

Take `OC(CCN1CCCCC1)(c1ccccc1)C1CCCC1` (stereo unspecified): the Potency result was “inactive”.

With `CC(C)C[C@H]1C(=O)O[C@H](Cc2ccc(N3CCOCC3)cc2)C(=O)N(C)[C@@H](CC(C)C)C(=O)O[C@H](C)C(=O)N(C)[C@@H](CC(C)C)C(=O)O[C@H](Cc2ccc(N3CCOCC3)cc2)C(=O)N(C)[C@@H](CC(C)C)C(=O)O[C@H](C)C(=O)N1C`, the Potency entry is “inactive”.
